# Sampled rows, rich in hits. Any-hit rate of the full collection: about 2.3%.
# FBPA coupling cs: inhibits coupling enzyme system, counter-screen for aldolase hits; coupling enzyme system counterscreen, AmpLite Red fluorescence; activity change, negative = inhibition, % at 58.2 µM, hits read low; 290,000 tested, 0.67% active; AID 2472; in the data active = activity change below about -30%; note: % is set by controls: 0 for no effect and ±100 for the full control effect
#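 Counterscreen lacking aldolase: glyceraldehyde-3-phosphate coupling-enzyme reagent preincubated 10 min at RT with compound (at 57.5 uM final), then substrate/coupling system with AmpLite Red added; fluorescence read at 525/598 nm after 20 min RT.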
# GoLoco inh red: inhibitors of human Gai1-RGS12 GoLoco interaction (red fluorophore). P63096. Gai1:RGS12 GoLoco peptide FP, rhodamine, 10 min. Potency, µM (series often up to 61.6 µM), for the others: at the top dose activity, negative = inhibition, actives largely listed as inhibitors. 230,000 tested, 0.44% active. AID 880; active = well fitted inhibition curve with a large enough effect, not every such curve was filed as active; inactive = no such curve, though single readings can be large or run the other way; note: potency is the fitted concentration of half-maximal effect; % is set by controls: 0 for no effect and ±100 for the full control effect; nearly all actives have a fitted effect of over 30% in size
# Target sequence (P63096 whole entry, looked up): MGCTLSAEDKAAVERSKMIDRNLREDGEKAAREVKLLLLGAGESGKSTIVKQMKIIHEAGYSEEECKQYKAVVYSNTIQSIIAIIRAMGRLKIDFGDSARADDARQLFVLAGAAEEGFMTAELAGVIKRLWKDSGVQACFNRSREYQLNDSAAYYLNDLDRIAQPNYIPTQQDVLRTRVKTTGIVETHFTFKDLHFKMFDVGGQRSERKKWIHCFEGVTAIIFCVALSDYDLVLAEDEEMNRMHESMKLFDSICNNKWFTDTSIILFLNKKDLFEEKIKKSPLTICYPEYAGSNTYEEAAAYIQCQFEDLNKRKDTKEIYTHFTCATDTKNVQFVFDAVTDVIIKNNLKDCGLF
# KDM4E inh: inhibitors of human JMJD2E histone demethylase. B2RXH2. Potency, µM (top dose mostly 57.1 µM), inactives show at the highest dose activity change, negative = inhibition, most hits filed as inhibitors. 230,000 tested, 1.6% active. AID 2147. JMJD2E catalytic domain, FDH-coupled NADH fluorescence (FDH is formaldehyde dehydrogenase);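 note: potency is the fitted concentration of half-maximal effect; 0% = wells with enzyme and -100% = buffer wells without enzyme; nearly all actives have a fitted effect of over 50% in size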
# Target sequence (B2RXH2 1-337 limits assumed): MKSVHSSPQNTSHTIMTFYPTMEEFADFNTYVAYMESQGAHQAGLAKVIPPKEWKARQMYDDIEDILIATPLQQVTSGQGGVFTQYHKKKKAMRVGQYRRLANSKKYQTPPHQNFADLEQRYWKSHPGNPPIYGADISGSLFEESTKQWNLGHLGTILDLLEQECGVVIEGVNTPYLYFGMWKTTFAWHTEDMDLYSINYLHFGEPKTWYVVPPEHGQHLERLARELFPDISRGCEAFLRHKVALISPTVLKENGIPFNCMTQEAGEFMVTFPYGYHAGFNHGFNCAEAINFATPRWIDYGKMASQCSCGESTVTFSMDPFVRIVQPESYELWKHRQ
# HttQ103 aggreg: inhibitors of mutant huntingtin aggregate formation in PC12 cells; PC12 HttQ103-GFP aggregates, Acumen cytometry, 40 h; Potency, µM (titrated, usually from 46.1 µM), without a hit: top-dose activity change, negative = inhibition, usual class: inhibitors; 220,000 tested, 1.1% active; AID 1688; note: potency is the fitted concentration of half-maximal effect; % is set by controls: 0 for no effect and ±100 for the full control effect; nearly all actives have a fitted effect of over 60% in size
#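 Aggregates are detected as GFP objects 1–25 µm with signal 6 STDEV over background in lysates of induced PC12 cells. These carry Huntingtin exon 1 with 103 glutamines fused to GFP under an ecdysone promoter; compounds titrated.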
# HTT cytoprotect: cytoprotection in Huntington HTT-Q103 PC12 cell model. PC12 HTT-Q103 induced, cytoprotection, ATP luminescence, 40 h. Potency, µM (highest dose often 56.4 µM), inactives show cytoprotection (ATP increase), actives largely listed as activators. 230,000 tested, 0.14% active. AID 1471; note: potency is the fitted concentration of half-maximal effect; % of control where 0% means no effect; nearly all actives have a fitted effect of over 45% in size
#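 Stable PC12 Q103-GFP cells in serum-supplemented, phenol red-free DMEM; induction by tebufenozide at 100 nM final; compound dose series; cell viability quantified luminescently from ATP.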
# VDR inhibitor: inhibitors of human vitamin D receptor; P11473; VDR-SRC2-3 peptide fluorescence polarization, 2 h; Potency, µM, for inactives: max response, negative = inhibition, actives largely listed as inhibitors; 400,000 tested, 0.93% active; AID 504847; note: potency is the fitted concentration of half-maximal effect; % is set by controls: 0 for no effect and ±100 for the full control effect
#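 After 23 nl compound addition and a short centrifugation, plates sat for 2 hours at ambient temperature; polarization of fluorescence then indicated loss of VDR binding to peptide SRC2-3.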
# Starred values were filed as active, the others as inactive; ? = inconclusive; / = no result given; ! = not active in a repeat; [ ] = another dose, or the depositor's remark. Unless noted, calls come from the whole dose curve; as a rule, active = well fitted curve in the direction sought with a large enough effect; inconclusive = small, poorly fitted or top-dose-only effect, or another doubt; inactive = no such curve, though single readings can be large; an effect the other way counts as inactive or inconclusive.
SMILES,FBPA coupling cs,GoLoco inh red,KDM4E inh,HttQ103 aggreg,HTT cytoprotect,VDR inhibitor
CC(Oc1cc2oc(=O)c3c(c2cc1Cl)CCCC3)C(=O)NCCN1CCOCC1 (centres undefined),1,/,/,/,/,?
COc1ccccc1-c1nccc(Nc2ccc(F)cc2)n1,-1,16%,/,/,-64%,50µM*
CC(Oc1cc2oc(=O)cc(-c3ccccc3)c2cc1Cl)C(=O)NCC1CCC(C(=O)O)CC1 (centres undefined),2,/,/,/,/,-12%
CCOC(=O)C1=C(CS(=O)(=O)c2ccc(C)cc2)NC(=O)NC1c1ccc(C(C)C)cc1 (centres undefined),/,/,/,/,/,-9%
CCOC(=O)Cn1c2[n+](c3ccccc31)CC(O)CS2 (centres undefined),6,16µM*,-5%,-11%,0%,-9%
Cc1cccc(C(=O)OCC(=O)c2c(C)[nH]c3ccccc23)c1O,/,/,/,/,/,10%
CNc1ccc(O)cc1,/,5.6µM*,/,/,-103%,/
O=C(/C(=N/N=C/c1ccc(O)c(O)c1O)c1ccccc1)c1ccccc1,-40*,7%,1%,-13%,17%[0.074 µM],-12%
O=C1CCCCCN1C(=O)c1ccccc1,/,/,/,/,/,-1%
O=c1cc(-c2ccccc2)oc2cc(O[C@H]3O[C@H](CO)[C@@H](O)[C@H](O)[C@@H]3O)c(O)c(O)c12,/,/,/,/,-7%,/
CCOC(=O)CSc1n[nH]c(=S)s1,-2,-10%,10µM*,-8%[9.22 µM],-25%[10 µM],-16%
Cc1cccc(N2C(=O)NC3(CCCCC3)C2=O)c1,0,-12%,-10%,7%,5%,11%
COC(=O)CCC(=O)OC1(C)C(=O)C=C2C=C(C3CC3)N(CCc3c[nH]c4ccccc34)C=C2C1=O (centres undefined),-40*!,6%[14.2 µM],?,2%[9.22 µM],-1%[10 µM],-12%
C=C(C)CNC(=S)Nc1cccc2cnccc12,-1,/,12%,?,9%[10 µM],-7%
Cc1ccccc1OCC(=O)N/N=C/c1cccc(Oc2ccc([N+](=O)[O-])cc2[N+](=O)[O-])c1,-49*,2%,2%,-16%,6%[10 µM],-3%
CCC12CN3CC(CC)(CN(C1)C3c1c(O)ccc3ccccc13)C2=O (centres undefined),-36*,-15%,13µM*,-31%,?,-16%
COc1ccc(/C=C/C(=O)c2cc(F)ccc2OC(=O)c2ccccc2)cc1OC,/,/,/,/,/,40µM*
O=C(/C=C/c1ccccc1)COC(=O)c1ccccc1,/,/,/,/,/,10µM*
O=C(O)C(c1ccccc1)C1(O)CCC1 (centres undefined),/,/,/,/,/,22%
COc1cccc(S(=O)(=O)Nc2ccc(C(=O)Nc3ccncc3)cc2)c1,0,5%,6%,-11%,4%[10 µM],-24%
Cc1ccc(Cl)cc1NC(=O)C(=O)NCCc1sc(-c2ccc(F)cc2)nc1C,/,/,/,/,/,7%
CCOC(=O)C1=C(COC(=O)c2ccccc2[N+](=O)[O-])NC(=O)NC1C (centres undefined),/,/,/,/,/,3%
CC(C)(C)C(=O)/C(=C\c1ccc([N+](=O)[O-])cc1)n1cncn1,-2,-3%,-21%,5µM*,?,/
Cc1[nH]c2ccccc2c1C(C#N)(C#N)C1C(=O)c2ccccc2C1=O,-36*,-7%,?,-20%[9.22 µM],0%[10 µM],-25%
CCN1C(=O)c2cccc3c(S(=O)(=O)N(C(C)=O)c4ccc(OC(C)=O)cc4)ccc1c23,/,/,/,/,/,-11%
SMILES,FBPA coupling cs,GoLoco inh red,KDM4E inh,HttQ103 aggreg,HTT cytoprotect,VDR inhibitor
COC(=O)c1ccc(C2Nc3cccc4cccc(c34)N2)cc1,-10,-5%,8.9µM*,2%,-35%,-1%
C=CCN1C=C2C(=O)C(C)(OC(=O)c3ccco3)C(=O)C(C=C)=C2C=C1C1CC1 (centres undefined),-20,0%[14.2 µM],-28%[11.4 µM],/,-5%[10 µM],/
C=C1C(=O)OC2C1CC/C(C)=C/CCC1(C)OC21 (centres undefined),4,-2%,-22%,/,/,?
C=CCNC(=S)N/N=C(\C)c1ccccn1,-2,13%,8.9µM*,3.5µM*,-61%[10 µM],-2%
O=[N+]([O-])c1ccc(Oc2cccc3cccnc23)c([N+](=O)[O-])c1,-42*,16%,4%,22µM*,/,?
Nc1ncnc2c1[nH]c(=O)n2C1CC(O)C(CO)O1 (centres undefined),0,5%,4%,/,/,3%
CCN(C(=O)Cn1cnc2c1c(=O)n(C)c(=O)n2C)c1ccccc1C,/,/,/,/,/,-1%
Cn1c(CS/C(N)=N/N=C/c2ccccc2)c(Br)c(=O)n1-c1ccccc1,1,7%,-9%,32%,/,50µM*
O=S(=O)(c1ccccc1)c1nc(-c2ccc(F)cc2)oc1N1CCCCCC1,/,/,/,/,/,-16%
CCCCCCCCCn1ccc(=N)cc1,6,2%,8%,-32%[9.22 µM],-34%[10 µM],0%
O=c1c2ccccc2nc2n1CCCCC2,0,-9%,-3%,6%,-29%,-13%
O=C(COC(=O)CC1CCCCC1)Nc1c(Cl)cccc1Cl,/,/,/,/,/,2%
Cc1cccc(NC(=O)c2ccccc2O)c1C,-32*,5%,-4%,?,-16%[10 µM],0%
O=C(Nc1ccc2nc(-c3ccco3)c(-c3ccco3)nc2c1)N1CCCCCC1,-37*,28%,?,?,-19%[10 µM],?
O=c1c2ccccc2sn1-c1ccc(S(=O)(=O)N2CCCC2)cc1,-3,0.16µM*,?,16%,14%[10 µM],?
Cc1cc(O)c(C(C)C)cc1N=Nc1ccccc1C(=O)O,-9,76%,-6%,24%[9.22 µM],19%[10 µM],4%
COc1c(C=O)c(O)cc2c1C(=O)c1ccccc1C2=O,/,-4%,/,/,?,7.1µM*
CCn1c2c(c(=N)c3c1CCC3)CCC2,4,-13%,5%,-3%,0%[10 µM],-5%
CS(=O)(=O)c1ccccc1C(=O)Nc1ccccc1Cc1ccccc1,-3,/,/,/,/,12%
Cc1ccc(C)c(/C=C/C(=O)c2ccccc(=O)c2O)c1,-1,14%,22µM*,-16%,/,45µM*
CCOC(=O)/C(C#N)=C1/C=CN(Cc2ccccc2)C=N1,2,3%,?,11%,-11%,-13%
Cc1ccc(S(=O)(=O)NC(C(=O)Oc2ccc3c(C(F)(F)F)cc(=O)oc3c2)c2ccccc2)cc1 (centres undefined),11,14%,32µM*,-12%,2%[10 µM],0%
Cc1ccc(C)c(OCC(=O)Nc2ccccc2C(=O)NC2CC2)c1,/,/,/,/,/,89µM*
Cc1oc2c(O)c(O)ccc2c(=O)c1-c1ccccc1,-12,-17%,13µM*,13%[9.22 µM],5%[10 µM],6%

# Compound activity (PubChem BioAssay)
